Rows were chosen to be rich in hits. Some 2.3% of all compounds tested hit in one or more screens of this group.
CHO-K1 Ca antag: nonselective inhibitor or artifact in parental CHO-K1 cells; ATP-induced calcium, Fluo-8 fluorescence; actives 0.6% (n = 360,000); inhibition, % at 3 µM; AID 602250;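 active = inhibition above a per-plate cutoff, the plate's mean sample inhibition plus 3 SD, cut at about 24% in these data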;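 note: 0% = DMSO plus EC80 ATP and 100% = DMSO alone without ATP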
CHRM1 PAM: positive allosteric modulators of human M1 muscarinic receptor; P11229; CHO-K1 hM1, Fluo-8 calcium fluorescence, ACh EC20; 0% = ACh EC20, 100% = maximal ACh; activation, % at 3 µM; actives 0.088% (n = 360,000); AID 588819; in the data active = activation above about 19%, passing the limit was not always enough
Target sequence (P11229 whole entry, looked up): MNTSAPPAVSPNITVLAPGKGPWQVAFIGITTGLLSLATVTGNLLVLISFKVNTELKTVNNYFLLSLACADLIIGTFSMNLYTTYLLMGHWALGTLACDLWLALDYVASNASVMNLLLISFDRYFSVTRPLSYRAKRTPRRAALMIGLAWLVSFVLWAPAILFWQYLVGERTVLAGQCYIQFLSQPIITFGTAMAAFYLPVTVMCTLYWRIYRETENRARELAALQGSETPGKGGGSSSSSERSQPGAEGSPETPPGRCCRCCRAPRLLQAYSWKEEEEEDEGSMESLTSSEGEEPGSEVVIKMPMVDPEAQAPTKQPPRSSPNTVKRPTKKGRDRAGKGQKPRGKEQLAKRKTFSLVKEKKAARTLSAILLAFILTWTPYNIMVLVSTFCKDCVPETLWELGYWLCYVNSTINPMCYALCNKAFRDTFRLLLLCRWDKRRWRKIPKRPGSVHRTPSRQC
CHO-K1 Ca ag: M1 agonist counterscreen hit in parental CHO-K1 cells. Fluo-8 calcium fluorescence; scaled to maximal ATP response, vehicle zero. activation, % at 3 µM. actives 0.48% (n = 360,000). AID 602248; in the data active = activation above about 15%;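 note: untransfected CHO-K1 host cells lacking M1 receptor as counterscreen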
CHRM1 agonist: agonists of human M1 muscarinic receptor. CHO-K1 hM1, Fluo-8 calcium fluorescence, agonist mode; 0% DMSO, 100% acetylcholine EC100. P11229. actives 0.33% (n = 360,000). activation, % at 3 µM;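 active = activation above the run's mean compound activation plus 3 SD, cut at about 16% in these data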;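 note: peak over basal fluorescence ratio within a 140 s kinetic read after compound addition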
CHO-K1 Ca PAM: counter-screen for M1 PAMs: effect in parental CHO-K1 cells. ATP EC20, Fluo-8 calcium fluorescence; 0% at ATP EC20, 100% at ATP max. activation, % at 3 µM. actives 0.02% (n = 360,000);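 active = activation above the run cutoff, the mean activation of all test compounds plus 3 SD, cut at about 40% in these data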;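 note: peak over basal fluorescence ratio in a 140 s read after ATP addition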
CHRM1 antagonist: human CHRM1 antagonism. P11229. CHO-K1 hM1, Fluo-8 calcium fluorescence, ACh EC80 antagonist. inhibition, % at 3 µM. actives 1.3% (n = 360,000). AID 588852;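 active = percent inhibition above its own plate's cutoff, namely the mean of that plate's compound wells plus 3 SD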;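 note: peak over basal fluorescence ratio during 140 s after agonist addition; 0% = ACh EC80 plus DMSO and 100% = DMSO alone without agonist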
Starred values were filed as active, the others as inactive.

SMILES	CHO-K1 Ca antag	CHRM1 PAM	CHO-K1 Ca ag	CHRM1 agonist	CHO-K1 Ca PAM	CHRM1 antagonist
CSc1cccc(NS(=O)(=O)c2ccc3c(c2)CCN3C(C)=O)c1	29*	-15	18*	-3	-29	31
COc1ccccc1NC(=S)N(Cc1ccccn1)Cc1ccccc1Cl	36*	7	7	-5	5	-15
Cn1nc(C(=O)NNC(=O)c2ccccc2Br)c2ccccc2c1=O	-11	14	2	-1	0	-14
COc1ccccc1CNC(=O)COc1cc2c(c3oc(=O)cc(C)c13)CCC(C)(C)O2	1	-25	1	-5	-14	34*
CCOC(=O)C/C(N)=N/N(C)c1ncc(C(F)(F)F)cc1Cl	6	1	0	-7	9	0
N/C(=N\OC(=O)CSc1ccccc1)c1ccccn1	-6	28*	0	-1	8	-24
CCOC(=O)C1CCCN(CCC(=O)Nc2cccc(C)c2)C1 (stereo unspecified)	20	-19	0	43*	-7	13
N#C/C(=N\Nc1ccc(Cl)cc1)C(=O)c1ccsc1	24*	0	13	5	-3	12
CCOc1ccc(N(C)S(=O)(=O)c2ccc(C)c(C(=O)OCC(=O)c3c[nH]c4ccccc34)c2)cc1	10	7	1	-6	-7	-5
OC[C@@H]1CN(Cc2ccc(-c3ccccc3)cc2)C[C@H](n2cnc3c(NCc4ccncc4)ncnc32)O1	8	-9	17*	6	-4	25
O=C1[C@H]2[C@@H](c3ccc(Cl)cc3)N3C(=O)N(c4cccc(Br)c4)C(=O)[C@@]3(Cc3ccc(Cl)cc3)[C@H]2C(=O)N1C1CCCCC1	-19	0	1	-7	14	-1
FC(F)(F)c1nnc(Nc2ccc(Cl)cc2)s1	-2	-8	11	3	0	6
Cc1ccc(-n2c(SCC(=O)N(C)C3CCS(=O)(=O)C3)nc3ccccc3c2=O)c(C)c1 (stereo unspecified)	-15	-6	2	-1	15	-1
O=S(=O)(O)c1cc(O)ccc1O	0	-9	1	35*	5	-24
CC(C)(CO)NCc1cc(Br)ccc1OCc1ccccc1	-21	5	1	-10	13	-1
CCN1/C(=C/c2ccc3cc(C)ccc3[n+]2CC)Sc2cc(C)ccc21	43*	-18	22*	26*	-15	67*
O=C(Nc1ccc(N2CCOCC2)cc1)c1cccc(S(=O)(=O)N2CCCCCC2)c1	-5	3	3	-2	14	-3
c1ccc(CCNc2nc(-c3ccncc3)nc3ccccc23)cc1	-5	-14	5	-4	6	35*
Cc1cc(C(=O)COC(=O)c2n[nH]c3ccccc23)c(C)n1C	-10	9	2	-2	27	-13
COC(=O)c1ccc(CNC(=O)CNC(=O)c2sc3ccccc3c2Cl)cc1	-12	12	1	-1	17	-10
CCN(CC)c1ccc(C2CC(=O)NC3=C2C(=O)CC(C)(C)C3)cc1 (stereo unspecified)	-2	-23	-1	-10	4	26*
CC(C)NC(=O)COc1coc(CN2CCN(c3ccccc3)CC2)cc1=O	-13	-2	1	-1	13	6
CCCCOP(=O)(c1ccc(N(C)C)cc1)C(Nc1ccccc1)c1ccccc1 (stereo unspecified)	11	-14	27*	-3	14	30
CCC(CO)Nc1nc2ccc(Cl)cc2c2ccccc12 (stereo unspecified)	-4	6	1	-6	11	-5
CCOC(=O)c1cn(Cc2ccc(C)cc2)c2cc(F)ccc2c1=O	6	18	-1	17*	-16	-10
SMILES	CHO-K1 Ca antag	CHRM1 PAM	CHO-K1 Ca ag	CHRM1 agonist	CHO-K1 Ca PAM	CHRM1 antagonist
CC1CCCN(C(=O)CSc2cnc3ccccc3n2)C1 (stereo unspecified)	-16	1	2	-5	4	-4
O=C(NCCc1ccccc1)Nc1nnc([C@@H]2C[C@H](O)[C@@H](CO)O2)s1	-10	3	1	-3	15	-11
CN1CCN(CC#CCC(O)(c2ccccc2)c2ccccc2)CC1	0	4	11	-6	22	-2
Cn1nccc1C(=O)c1ccc(Cl)cc1	24*	0	-1	-3	-9	-21
O=C(CN1CCCCC1)Nc1nnc(-c2ccc([N+](=O)[O-])cc2)s1	29*	-7	0	-3	-6	13
CC(=O)Nc1cccc(C(=O)Nc2cc(C(F)(F)F)ccc2-n2cncn2)c1	14	-6	2	0	-2	-1
CCOc1ccc(CN(C)CC(=O)Nc2ccc(N3CCOCC3)cc2)cc1OC	1	8	16*	-8	17	-1
CSCC(=O)NS(=O)(=O)c1ccc(C)cc1	28*	-12	0	-2	-17	20
CCOc1ccc2nc(CN3CCN(Cc4ccsc4)C(CCO)C3)ccc2c1 (stereo unspecified)	-12	6	0	-7	16	0
O=c1[nH]c(-c2ccccc2)nc(CN2CCCCC2)c1O	-15	29*	1	5	16	-27
Cc1ccc(C(=O)c2coc3cc([N+](=O)[O-])c(O)c([N+](=O)[O-])c23)cc1	-6	12	0	-6	11	-8
COc1ccc(NS(=O)(=O)c2ccc(NC(=S)NC(=O)C(C)C)cc2)cc1	-1	4	8	19*	14	2
Cc1ccc(N=Cc2c(O)[nH]c3ccccc23)c([N+](=O)[O-])c1	-1	-3	1	-1	4	-2
Cc1cc(C(=O)COC(=O)c2ccc(O)cc2O)c(C)n1-c1ccc(OC(F)F)cc1	29*	-11	3	1	-24	27
Cc1nc2c(OCc3cccc(Cl)c3)cccn2c1N(C)Cc1cccs1	-1	-13	2	-4	-1	34*
CN(C)CCCN(C(=O)c1cccs1)c1nc(-c2ccccc2)cs1	-11	-12	2	19*	12	41*
CC(=O)Nc1cccc(-c2nc3ccccc3s2)c1	14	-2	21*	-5	3	6
C=CCNC(=O)c1c(N)n(-c2ccc3c(c2)OCO3)c2nc3ccccc3nc12	-15	-25	1	-12	7	69*
CCN(CC)C(=O)C1=C(C)N(Cc2ccc(OC)cc2)C(=O)C(CC(=O)NCCN2CCOCC2)C1 (stereo unspecified)	-7	4	1	-3	9	-7
O=C(CC(=O)N/N=C\c1ccccc1)NCCc1ccccc1	1	-10	0	0	-5	11
CCOC(=O)C1=CCN(S(=O)(=O)c2ccccc2Br)C1c1cccc(C)c1 (stereo unspecified)	3	-8	1	-10	10	7

Bioassay records from PubChem.
